Inconclusive results are not listed. A call without a number means that no potency is given here. Calls of active or inactive are those of the source. Calls come from the whole dose curve; as a rule, active = well fitted inhibition curve with a large enough effect; inconclusive = small, poorly fitted or top-dose-only effect, or effect the other way; inactive = no such curve, though single readings can be large or run the other way.
Test: Concentration response confirmation VP16 counterscreen for inhibitors of ROR gamma transcriptional activity; note: nearly all actives have a fitted effect of over 70% in size
Settings: Drosophila S2 Gal4-VP16 UAS-luciferase, luminescence, 20 h; series mostly up to 46.1 µM
Description: NIH Molecular Libraries Probe Production Network [MLPCN] NIH Chemical Genomics Center [NCGC] MLPCN Grant: R03 DA026211-01 Assay Provider: Dan Littman, New York University Assay Overview: The retinoic acid-related orphan receptor (ROR) gamma is a transcription factor that has a central role in the differentiation of Th17 cells, a subset of T helper cells that secrete the inflammatory cytokines IL-17, IL-17F, and IL-22. Th17 cells have been implicated in graft versus host disease, autoimmune disease and asthma. ROR gamma is induced in naive T helper cells in the presence of TGF-beta combined with IL-6, IL-21, or IL-23, and thereafter directs the expression of the Th17 lineage cytokines. To identify nonspecific inhibitors, a Drosophila Schneider cell line was stably transfected with two vectors: a gene expressing a fusion of the Gal4 DNA binding domain and the transactivation domain of the viral transcription factor VP16, under the control of the metallothionine promoter and a Photinus luciferase reporter regulated by the Gal4 binding site enhancer, UAS. […] Small molecule inhibitors that inhibit components common to the RORgt and VP16 assays, such as the Gal4 DNA binding domain or the UAS luciferase reporter, will be active in both assays and thus scored as nonspecific.
Assay Protocol Summary: For screening, 600 cells in 4 uL/well were dispensed into white solid 1536-well plates (Grenier) using a solenoid-based dispenser. Following transfer of 23 nL compound or DMSO vehicle by a pin tool, the plates were incubated 1 hr at ambient temperature, and 1 uL/well copper sulfate (700 uM final concentration) was added. The plates were centrifuged 15 s at 1000 RPM and incubated 20 hr at ambient temperature. After addition of 1.5 uL Photinus luciferase detection reagent, the plates were incubated 10 min at ambient temperature and then read by an ViewLux (Perkin Elmer) to detect luminescence.
In the case of CCOC(=O)c1oc2cccc(OCC(O)CNC(C)C)c2c1C (stereo not given), the Potency is reported as “inactive”.
For O=C(O)c1ccc(/C=N/n2cc(-c3ccccc3)[nH]c2=S)cc1, the Potency was “inactive”.
For COc1ccc(-n2ncc(Cl)c(Cl)c2=O)cc1, the Potency was 19.9 µM (active).
For COc1ccc(-c2cc(-c3nnc(COC(=O)c4ccncc4)o3)c3ccccc3n2)cc1OC, the Potency was “inactive”.
For COc1ccc(C(=O)Nc2nc3cc4c(cc3s2)OCCO4)c(OC)c1, the Potency was 0.223 µM (active).
With CCN(CC(=O)NCCc1ccc(Cl)cc1)Cc1nc2ccccc2c(=O)[nH]1 the Potency was 25 µM (active).
For Cc1nnsc1C(=O)NC1CCCc2c1cnn2-c1ccc(C(C)(C)C)cc1 (stereo not given), the Potency was 22.3 µM (active).
In the case of C=CCNc1nc(Nc2ccc([N+](=O)[O-])cc2)nc(N2CCCC2)n1, the Potency is reported as 19.9 µM (active).
With Cc1cccc(-c2nc3cc(NC(=O)C4CCCO4)ccc3o2)c1 (stereo not given) the Potency was 2.5 µM (active).
In the case of CCOC(=O)[C@@H]1[C@H]2COc3cc(OC)ccc3[C@@H]2N2C(=O)N(c3ccc(C)cc3)C(=O)[C@@]12C, the Potency is reported as “inactive”.
With Cn1c(=O)[nH]c(=O)c2c1nc(NCc1ccco1)n2Cc1ccccc1Cl the Potency was “inactive”.
With Cc1ccc(S(=O)(=O)NCc2ccncc2)cc1 the Potency was 12.5 µM (active).
For O=C(Cn1c(=O)oc2ccc(Cl)cc21)Nc1ccon1, the Potency was “inactive”.
With COc1ccc(-c2cc(C(=O)NNC3=NCCC3)c3c(C)nn(-c4ccccc4)c3n2)cc1 the Potency was 2.5 µM (active).
In the case of O=C1NC2=C(C(=O)CCC2)C(c2ccccc2)N1 (stereo not given), the Potency is reported as “inactive”.
In the case of CCCCc1nnc(NC(=O)CS(=O)(=O)Cc2ccccc2)s1, the Potency is reported as “inactive”.
For COc1ccc(Cl)c(Cn2c(NCc3ccco3)nc3c2c(=O)n(C)c(=O)n3C)c1, the Potency was 1.99 µM (active).
In the case of COc1ccc(-c2cc(C(F)(F)F)nc(S(=O)(=O)CCCC(=O)Nc3cccnc3Cl)n2)cc1OC, the Potency is reported as 9.96 µM (active).
In the case of CCN(C1CCCCC1)S(=O)(=O)c1ccc(S(=O)(=O)NCc2ccncc2)cc1, the Potency is reported as 28.1 µM (active).
For Cn1nnnc1NCc1ccccc1F, the Potency was “inactive”.
For CC(=O)c1cccc(N(CC(=O)Nc2ccccc2C(=O)N2CCCC2)S(C)(=O)=O)c1, the Potency was “inactive”.
In the case of CCOc1cc(C)c(S(=O)(=O)NC2CCCCC2)cc1C, the Potency is reported as “inactive”.
For O=C(NCC1CCCO1)C(C(=O)c1ccccc1)n1ccccc1=O (stereo not given), the Potency was “inactive”.
For CCOc1ccc2nc(NC(=O)c3cnccn3)sc2c1, the Potency was 9.96 µM (active).
With COc1nc(N/N=C/c2cc3c(cc2Br)OCO3)nc(N2CCOCC2)n1 the Potency was “inactive”.
In the case of Cc1ccc(C)c(/C=N/n2cc(-c3ccccc3)[nH]c2=S)c1, the Potency is reported as 9.96 µM (active).
For Cc1cc(NC(=S)NC(=O)/C=C/c2ccc(S(=O)(=O)N3CCOCC3)cc2)ccc1Br, the Potency was 11.2 µM (active).
With c1ccc(-c2ncc3c(ccc4ccccc43)n2)cc1 the Potency was 8.88 µM (active).
In the case of CCOc1ccc(C(=O)Nc2nc3ccccc3[nH]2)cc1OCC, the Potency is reported as 12.5 µM (active).
In the case of O=[N+]([O-])c1cc2c(cc1/C=N/Nc1nc(Nc3ccccc3)nc(N3CCCCC3)n1)OCO2, the Potency is reported as “inactive”.
With COc1cccc(CNS(=O)(=O)c2ccc3c(c2)CCN3C(=O)C2CC2)c1 the Potency was “inactive”.
With CN1CCN(CCC(=O)Nc2cccc(F)c2)CC1 the Potency was “inactive”.
In the case of COCC1CCCCN1C(=O)c1cc(COc2ccc3ncccc3c2)on1 (stereo not given), the Potency is reported as 7.05 µM (active).
For Cc1ccc(-c2noc(CCC(=O)N(C)c3ccccc3C)n2)cc1, the Potency was “inactive”.
For O=C(O)/C=C/C(=O)Nc1ccccc1SC(F)(F)F, the Potency was “inactive”.
In the case of CCOC(=O)C(C(=O)OCC)C(C(=O)OCC)N1CCOCC1 (stereo not given), the Potency is reported as 3.53 µM (active).
For CCn1cc(C(=O)O)c(=O)c2cnc(N3CCN(C(=S)NC(=O)c4ccccc4)CC3)nc21, the Potency was “inactive”.
For O=C(CN1CCCCCC1)Nc1ccc(S(=O)(=O)N2CCOCC2)cc1, the Potency was “inactive”.
In the case of O=C(CSCCO)Nc1ccc(C2CCCCC2)cc1, the Potency is reported as 9.96 µM (active).
In the case of CC(C)(C)c1ccc(-c2noc(CCC(=O)Nc3cccnc3)n2)cc1, the Potency is reported as 1.99 µM (active).
Potency is the fitted concentration of half-maximal effect.
